# The supplement of paper PMC11417369
# Over roughly 25,000 sequences, “ln(normalized median fluorescence intensity)” has its median near 9.3; the highest 2% begin near 10. This is one part of a sample in which the highest values are shown more often than they occur.
# Test system: PF3D7_0420300 AP2 domain 1 (GST-tagged)
# Test: gcPBM binding intensity (ln(normalized median fluorescence intensity)); higher = stronger DNA binding
# How it was run: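 Each value is the highest Masliner-normalised natural-log median intensity across replicate spots of either orientation of a probe. The probes were primer-extended double-stranded 36-bp intergenic genomic sequences on an Agilent 4 × 180k array, alongside negative controls, exposed for 1 h to GST-tagged P. falciparum DNA-binding domains expressed in E. coli. Bound protein was picked up with Alexa488 anti-GST antibody and scanned at 488 nm.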
row,Sequence,gcPBM binding intensity (ln)
1,AAACATAAGAGACACACACACATATATAAATAAATA [CACACA_site7674],10.2
2,CAAAAGGATAGGCACACACACACACCGATATATATA [CACACA_site8685],10.2
3,GTAGAGCATAATAAAACACACACATACATACATATA [CACACA_site8217],9.84
4,AATAAAAAAGAATATACACACATAAATATAAAATAT [CACACA_site683],9.9
5,ATATATCATAATAGAGGTACACATATTATATATATA [XGTACX_site782],9.29
6,TGTGTCAAGTTTAATAAACGCATATAATATATATGA [CACACA_negctrl_site607],8.93
7,ATGGGACATATATATACACACATATATATATATATA [CACACA_site1202],9.46
8,AGTTAATGAATAGGCACACATATATCTGTATAAATA [CACACA_site4448],9.47
9,TGTTTGTAATTATGTATGCACTTTTTTGTATGTGTG [GTGCAC_site9668],9.58
10,AAAATGAATATAATGACGCACACTTAAAATTGTTAA [CACACA_site2509],9.29
11,AAAAAAAACGGACACACACACATACAAAATATATAT [CACACA_site4910],10.2
12,TTTATTTATTAATACACACACACACGCCCACAAAAT [CACACA_site6253],10.2
13,ACATATACATATATATGTACATAAATATATATATAT [XGTACX_site8630],9.17
14,TGAGTATATAAATACACACACATATATATATTTTAA [CACACA_site5130],9.61
15,ATATATATTTTTATTTGTACATAATTTTTTTTGTGA [XGTACX_site6378],9.21
16,TGATATCTTAAGAAATGTACAAAGATATAACCATTT [XGTACX_site1913],9.11
17,TATTTATATTTATATACACACATACATATTTATATT [CACACA_site6535],9.57
18,ATATTATATATATACACACACACATGCATGCACATA [CACACA_site7917],10.1
19,TTCATTCTATAAAACACACAAATATTTTTGTATCCC [CACACA_site6458],9.2
20,ATAATTTGTGGACACACACACACACCGACATATATA [CACACA_site8718],10.2
21,TATTAATATATAGTAGTGCAATAAAGATATACTGAA,9.39
22,ATAATACCCAAGCACACACACACACCGATATATATA [CACACA_site8344],10.4
23,TAATATATGTTATATACACACATATAAATATAAATA [CACACA_site6339],9.2

row,Sequence,gcPBM binding intensity (ln)
1,AAAAAAAAAAGACACACACACACATACACATACATA [CACACA_site7362],10.2
2,TACAGATACAGATACACACACACACCGAAATAAATA [CACACA_site4865],10.3
3,TATTTATACCTATACACACACACACGGATATTTATA [CACACA_site7123],10.2
4,ATCAGTCGGCAGGACAGTACACAGTAGCCAGAAAAT [XGTACX_site2550],9.49
5,TATATATATAGACACACACACACATATATATATATA [CACACA_site9366],10
6,ATATATAACTTTTCTTAACACACAAAAAACAAAAAT [CACACA_site8748],9.56
7,AAAAATATGAAGACACAATATAGAAATAAAAATATA [XGTACX_negctrl_site244],9.44
8,TGAGAGTTCTCATATGCACACAAAAAACTTTCATTT [CACACA_site7898],9.28
9,TATATATATAATATTGCACACAAAATTAAAAGTAAA [CACACA_site7889],9.47
10,TATTAAACTGGACACACACACACACCCATATATAAA [CACACA_site4579],10.2
11,CACAAACACCCAAACACACACACACCGACATACATA [CACACA_site4410],10
12,TTTTTTTTTTTTAATTAACACACATAAATATATATA [CACACA_site9077],9.11
13,TGTAAATATATATATACACACACACCGAAGCAATAG [CACACA_site8960],10.1
14,GGTCTTTTCAACACACGTACATAAAAATATTATACA [XGTACX_site5360],9.47
15,ATATAAAGAAAAGGAACACACAAATATATATATATA [CACACA_site463],9.57
16,TACATACATAAACACACACACACATATATATATATA [CACACA_site8953],10.1
17,AATAGAAAAAAAAAATGTACACATATAAAAGCATAT [XGTACX_site6306],9.77
18,CAGAAATAGAGATACACACACACATATATTTATGTA [CACACA_site3968],10.2
19,TGTTGATTTATCCTGTGTACGGATATATATCTTTCA [XGTACX_site7826],9.27
20,ATATATATGAAACACACACACAAAAAAAAAAAAAAA [CACACA_site3647],9.69
21,AATTAATAACAAAATAAACACACATATATAAATACA [CACACA_site8456],9.84
22,CCACAGGATTGGTTCAAACACACATATTATATGACT [CACACA_site661],9.39
23,TATAAATAGAGACACACACACATATAAATAAATATT [CACACA_site7854],10.1

row,Sequence,gcPBM binding intensity (ln)
1,AGTATAAAAATAAGCACACACACAAATATATATTTA [CACACA_site923],10.2
2,TGGTAATACACATACACACACACATACACATATATA [CACACA_site7312],10.2
3,AGTATACACAGACACACACACACATATATATATATA [CACACA_site8510],10.2
4,TAATTTCTTTAGGGGGTGCTTTTATAGTTTTTATTA,10.1
5,TTTTGCGAAAAAAGGTGTACTGTAAATATATTGAGG [XGTACX_site8941],9.09
6,TATATACACAGACACACACACACATACACGCACATA [CACACA_site6909],10.3
7,TTTAACAACTATTTCTGTACACATTTTTATATAATT [XGTACX_site4917],9.47
8,TACCAAAATAGACACACACACAAAATATGTAAATAT [CACACA_site6963],10.2
9,ATTATGAAATATCGTGCACACACGAATAATATAAGA [CACACA_site1294],9.42
10,AAAAAGTGATTAAAATGTACAAAATGCATAAAAGAA [XGTACX_site6625],9.6
11,TTAAACATATATTAAGCACACACAAACAAAAAAACA [CACACA_site8816],9.9
12,TACAGACATACATACACACATACATATATATATATA [CACACA_site1940],9.67
13,CTATAATAATAAAGTGAACACACACCGATAATATAT [CACACA_site9377],9.78
14,TGAACACAGACAAATACACACAAAAAAAATAAATAA [CACACA_site4298],9.79
15,ATAATGTGTTAGGCGTGTACACAATTGTATGGTTTA [XGTACX_site2377],9.45
16,ATATAAATTCAAATTACACACATTTATTTTTTTTAC [CACACA_site53],9.44
17,AAAAAAAAAAAACACACACACAAAAAAAAATATATA [CACACA_site1105],10.1
18,TTATTTTTTAAAAGTAGTACAAATTTTTATAGAAAA [XGTACX_site7407],8.46
19,AATTAATATTTAAATTGTACATGAACATTTTAATGT [XGTACX_site462],8.97
20,ACATCAAGAATTATTAAGAATACGGATAGATAAAAT [GTGCAC_negctrl_site261],9.4
21,TATCCATATTTGTTCACACACACACCCATTTATATA [CACACA_site3571],10.2
22,ACTTATATAAAACATTAACACACAAAGAAAAAAAAT [CACACA_site8529],9.96
23,TATACGTATACCTATACACACATATATATATATATA [CACACA_site1273],9.49

row,Sequence,gcPBM binding intensity (ln)
1,AATATATAAGCTGTTCTATTCAAGAATTATATCTTA [CACACA_negctrl_site270],9.06
2,ATAAAGCACACCGACACACACATATATATATATATA [CACACA_site1047],9.8
3,CATACACATAGACACACACACATATATACCTATATA [CACACA_site6644],10.1
4,GTATCAAAAGAATACACACACACATACAGATATATA [CACACA_site5975],10.1
5,AAAAAATATAAAAAAACACACAAAAAAAAAAAAAAA [CACACA_site1382],9.4
6,AAAAAAAATAAACACACACACATACCCATAAATATA [CACACA_site5980],10.1
7,ATATAATTATAAAATAAACACACATATATATTTATA [CACACA_site8039],9.48
8,TAATAACTACAAAAAAAAAAGAAAAATAGAAAAAGG [CACACA_negctrl_site1102],9.55
9,CAACAAAATAAACACACACACACAAACACAAAAAAA [CACACA_site5806],10.3
10,TATATAAATAGACACACACACATATAAATATAAATA [CACACA_site6503],10.1
11,ATTTATGAAAAATGTACACACATCAAATGCTTATAT [CACACA_site4068],9.42
12,TTATAATCAATGAATACACACATATATTTAATTAAT [CACACA_site3613],9.47
13,CATATACATAGACACACACACACATAAATAAATATA [CACACA_site6749],10.1
14,GTTATAGAAGCATTCACACACACACGGACATACACA [CACACA_site6801],10.1
15,TGATAATAAGCATACACACACACACCCAAAAAAAAA [CACACA_site721],10.2
16,AAAAATTTGGCATACACACACACACCGACACAGACA [CACACA_site4489],10.1
17,ATAACAAAATAAAACACACACACAAATGTACAGATA [CACACA_site5358],10.3
18,ATAAAATATTTTTGAACATGCAGGTAAAAAATAAAA [TGCATGCA_site1019],9.27
19,ATAATATAACACAAATGTACAAAAAATAAATAAATA [XGTACX_site385],9.51
20,CAATCAAATGGACACACACACACCTAAACATAAAAG [CACACA_site5524],10.2
21,ATATTATAATTAAAACGTACGTATTTATGAATTCAT [XGTACX_site1047],9.16
22,AAAAAAAACAAATACACACGCACACCGAAAAAAAAA [CACACA_site803],10
